Screens deposited in PubChem BioAssay by several laboratories.
Compounds with a hit are over-represented: about 2.4% of the library has one in this group of screens.
NOD2-RIPK2 inh – inhibitors of human NOD2-RIPK2 interaction; CHO BLA complementation NOD2-RIPK2, CCF4 ratio; inhibition, % at 4.98 µM; hit rate 0.38% among 360,000; in the data active means inhibition above about 21%;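 further: 0% = vehicle only and 100% = reference blocker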
Target sequence (O43353 whole entry, looked up): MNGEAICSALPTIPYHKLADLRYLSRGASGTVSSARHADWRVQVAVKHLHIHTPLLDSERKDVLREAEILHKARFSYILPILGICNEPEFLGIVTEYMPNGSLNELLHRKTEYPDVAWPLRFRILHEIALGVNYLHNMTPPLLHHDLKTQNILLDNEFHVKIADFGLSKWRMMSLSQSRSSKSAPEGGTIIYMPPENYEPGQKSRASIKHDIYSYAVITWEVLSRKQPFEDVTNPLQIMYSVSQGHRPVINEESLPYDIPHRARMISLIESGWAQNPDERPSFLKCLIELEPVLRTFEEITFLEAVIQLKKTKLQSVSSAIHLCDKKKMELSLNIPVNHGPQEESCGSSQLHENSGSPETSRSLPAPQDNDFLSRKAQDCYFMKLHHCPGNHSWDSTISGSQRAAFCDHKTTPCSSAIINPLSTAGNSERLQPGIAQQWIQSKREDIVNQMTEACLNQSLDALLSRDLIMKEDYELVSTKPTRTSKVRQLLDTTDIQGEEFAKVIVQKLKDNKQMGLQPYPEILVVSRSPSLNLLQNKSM
TLR4-MyD88 BLA – blocks binding of human TLR4 to MyD88; O00206+Q99836; HeLa CL3-4 TLR4/MyD88 BLA complementation, FRET ratio; inhibition, % at 8.4 µM; hit rate 0.18% among 200,000; in the data active means inhibition above about 25%;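 further: 0% = vehicle and 100% = reference inhibitor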
HTR2A ag – activates the mouse 5-HT2A serotonin receptor. hit rate 0.66% among 360,000. activation, % at 7.6 µM. CHO-K1 mHTR2A beta-arrestin complementation, luminescence; percent of 30 µM serotonin response. P35363. AID 624169;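 active means activation above a run cutoff, the mean activation of all tested compounds plus 3 SD, cut at about 14% in these data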;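 further: 0% = plate median of compound wells and 100% = 30 µM serotonin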
ANO1 block – blocks the mouse calcium-activated chloride channel TMEM16A; hit rate 1.2% among 310,000; normalized B-score (activity score, 25-100; higher = stronger inhibition) at 10 µM; HEK293 TMEM16A/YFP iodide influx fluorescence, ionomycin; AID 588511; Q8BHY3;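 active means ratio plate-corrected score three or more library SD toward inhibition, starting fluorescence score within five deviations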;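 further: score derived from kinetic fluorescence span divided by baseline fluorescence per well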
TMEM16A act – activators or potentiators of mouse TMEM16A chloride channel; hit rate 0.3% among 340,000; AID 623877; Q8BHY3; B-score at 10 µM; HEK293 TMEM16A/YFP-H148Q/I152L, iodide quench fluorescence; active compounds read low;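 active means fluorescence-ratio B-score plate-corrected deviation score at least 3 library SD below zero, with starting fluorescence score within 5 deviations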;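 further: channel opened by trigger with iodide after compound preincubation; score built on the fluorescence ratio of max minus min over baseline; more negative score means more quench and so TMEM16A activation or potentiation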
TLR9-MyD88 inh – TLR9-MyD88 interaction inhibition; inhibition, % at 4.98 µM; CHO BLA complementation TLR9-MyD88, CCF4 FRET ratio; hit rate 0.21% among 340,000;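 active means inhibition above the mean over all tested compounds plus 3 SD, cut at about 21% in these data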;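 further: 0% = DMSO only wells and 100% = clavulanate BLA inhibitor control wells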
OPRM1 ag – counter-screen for mouse HTR2A agonists: human mu opioid receptor agonists | activation, % at 9.3 µM | AID 624380 | shares compounds with HTR2A ag | hit rate 5.3% among 2,300 | U2OS OPRM1 beta-arrestin PathHunter, luminescence; DMSO 0%, DAMGO 9.3 µM 100%;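 active means mean activation above the mean of DMSO-only wells plus 3 SD, cut at about 0.5% in these data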
HTR2A ag conf – confirmation of mouse HTR2A serotonin receptor agonists; shares compounds with HTR2A ag; CHO-K1 PathHunter beta-arrestin recruitment, luminescence; DMSO 0%, 30 µM serotonin 100%; activation, % at 7.6 µM; hit rate 19% among 2,300;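 active means mean activation across triplicates above the hit threshold derived in the original primary screen, cut at about 15% in these data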
An asterisk follows results filed as active; i = inactive; x = no result given; ! = a repeat was not active.

SMILES	NOD2-RIPK2 inh	TLR4-MyD88 BLA	HTR2A ag	ANO1 block	TMEM16A act	TLR9-MyD88 inh	OPRM1 ag	HTR2A ag conf
OCCNCCc1c[nH]c2ccc(OCc3ccccc3)cc12	3	x	6	i	i	-4	x	x
CC(C)(O)/C=C/C(=O)C(C)(O)C1C(O)CC2(C)C3CC=C4C(C=C(O)C(=O)C4(C)C)C3(C)C(=O)CC12C (centres undefined)	13	x	30*	x	i	12	0	8
CCCCCn1c(=O)c(C(=O)NCc2ccco2)c(O)c2ccccc21	3	6	18*	i	i	1	0	2
CC[C@@H]1C(=O)OC[C@@H]1Cc1cncn1C	0	7	18*!	i	i	-9	0	4
COc1ccc2[nH]cc(CCN)c2c1	2	12	52*	i	i	-5	0	28*
O=S(=O)(c1cc(Cl)cc(Cl)c1)N1Cc2cc(-c3cccc(F)c3)ccc2-n2nncc2C1	7	x	14*	x	x	x	0	-2
CCOC(=O)COc1ccc2c(c1)c(C(C)=O)c(C)n2Cc1ccccc1	-14	-6	-7	i	-5.5*	-4	x	x
CC(=O)c1cccc(OCC(O)CN2CC=C(c3ccccc3)CC2)c1 (centres undefined)	-7	5	19*	i	i	1	-1	79*
CN(C)CCCN=Cc1c(O)n(CCc2ccccc2)c(=O)[nH]c1=O	-2	-3	1	i	i	-14	x	x
C[C@]12CC[C@H](OS(=O)(=O)O)CC1=CC[C@@H]1[C@@H]2CC[C@]2(C)C(=O)CC[C@@H]12	-9	x	15*!	i	i	7	0	6
Cn1c(O)c(/C=C2/C=CC=N2)c(=O)[nH]c1=O	-5	x	1	i	i	7	x	x
Brc1cccc(CNCCc2ccc3c(c2)OCO3)c1	-3	x	21*	i	i	-4	1.4*	21*
CCOC(=O)c1ccc(NC(=O)N2C[C@@H]3C[C@@H](C2)c2cccc(=O)n2C3)cc1	-5	x	25*	i	i	3	0	-2
O=C(COc1ccc(Br)cc1)N1CCN(Cc2c[nH]c3ccccc23)CC1	-6	9	56*	i	i	-1	0	28*
C=C1C(=O)OC2CC(C)C3C=CC(=O)C3(C)C(O)C12 (centres undefined)	20	x	1	x	i	8	x	x
CC1CCCCC1NC1CCN(C)CC1 (centres undefined)	7	x	1	i	i	-6	x	x
CC(C)(C)c1cc(OC(=O)Cc2ccccc2)ccc1O	5	x	15*	i	i	7	0	-1
O=C1NC(=O)C(Nc2ccc(Cl)c(Cl)c2)C(=O)N1	2	x	-2	x	i	-5	x	x
CN1CCN(C(=O)Cc2ccccc2)CC1	-4	x	20*	i	i	-1	-1	1
Cc1ccc(CN2CCCN(Cc3ccc(Cl)cc3)S2(=O)=O)cc1	-13	x	-2	i	x	-5	x	x
CN(C)c1cccc(CN2CCN(c3ccccc3)CC2)c1	2	x	3	x	x	x	x	x
CCn1cc(CN2CCCC(C(=O)c3sccc3C)C2)cn1 (centres undefined)	-7	-21	-3	i	i	-2	x	x
O=C1NCCCCC1(Cl)Cl	-6	x	17*	x	i	-7	0	3
CC(N)Cc1c[nH]c2ccc(O)cc12 (centres undefined)	-15	x	49*	x	i	-4	-1	32*
COc1cc([N+](=O)[O-])c2ncccc2c1[N+](=O)[O-]	-3	x	5	x	x	x	x	x
SMILES	NOD2-RIPK2 inh	TLR4-MyD88 BLA	HTR2A ag	ANO1 block	TMEM16A act	TLR9-MyD88 inh	OPRM1 ag	HTR2A ag conf
COc1ccc(C(O)P(=O)(Oc2ccccc2)Oc2ccccc2)cc1 (centres undefined)	-5	x	-5	i	i	-10	x	x
O=C1NC(=O)C2C1C1(Cl)C(Cl)=C(Cl)C2(Cl)C1(Cl)Cl (centres undefined)	-4	x	3	x	i	-8	x	x
CC(=O)N1N=C2C3CCN(CC3)C2C1c1ccc(Br)cc1 (centres undefined)	-10	x	8	i	i	-7	x	x
CN1C[C@H](CO)C[C@@H]2c3cccc4[nH]cc(c34)C[C@H]21	-4	x	23*	i	i	-9	0	113*
CC[C@@H]1C(=O)OC[C@@H]1Cc1cncn1C	-1	x	-3	i	i	-19	x	x
CCCCC1(CC)COP(=O)(OCC(Cl)(Cl)Cl)OC1 (centres undefined)	3	x	20*	x	i	-12	0	-3
COc1cc(/C=C/c2nc3ccccc3c(=O)n2-c2ccc(O)cc2)ccc1O	10	x	3	i	i	14	x	x
CCN(CC)c1ccc(N=Cc2c(O)n(Cc3ccco3)c(=O)[nH]c2=O)cc1	-10	x	0	i	i	-1	x	x
C[C@]12CC[C@H](O)C[C@@H]1CC[C@@H]1[C@@H]2CC[C@]2(C)C(=O)CC[C@@H]12	-8	x	22*	i	i	-13	-1	-4
COc1cc(CC(C)N)c(OC)cc1I (centres undefined)	-12	x	70*	i	i	8	0	39*
O=C(O)c1ccc(-[n+]2c(-c3ccccc3)cc(-c3ccccc3)cc2-c2ccccc2)cc1	-2	x	-6	i	i	-3	x	x
Cc1cccc(CN2CCN(C(=O)Cc3ccccc3)CC2)c1	6	x	14	i	i	3	x	x
O=C(C1CCCO1)N1CCC2(CC1)OCCO2 (centres undefined)	-1	7	3	i	i	0	x	x
O=C1C=CC(=O)C=C1	6	x	35*	x	i	0	0.9*	3
COc1ccc(/C=C/C(=O)NC(=S)N2C[C@H]3C[C@H](C2)c2cccc(=O)n2C3)cc1	-7	x	4	i	i	-1	x	x
O=c1[nH]c(=O)n(Cc2ccco2)c(O)c1/C=N/N1CCCCCC1	-7	-23	11	i	i	1	x	x
CCCNC(=O)N1[C@H]2CC[C@@H]1C(C(=O)OC)=C(c1ccc(C(C)=O)cc1)C2	-7	x	-4	x	i	-7	x	x
O=C(COc1ccc2ccccc2c1)N1CCN(Cc2c[nH]c3ccccc23)CC1	5	-12	34*	i	i	7	0	19*
COc1ccc(-n2nnnc2C(c2cc3ccccc3o2)N2CCC(n3c(=O)[nH]c4ccccc43)CC2)cc1 (centres undefined)	-1	x	16*	x	x	x	x	4
CC(N)Cc1c[nH]c2ccc(OCc3cccs3)cc12 (centres undefined)	-1	x	22*	i	i	-3	-1	8
